Test results taken from PubChem BioAssay AID540364 (The Scripps Research Institute Molecular Screening Center, 2011).
About 2,000 (0.56%) of roughly 360,000 compounds were called active. The entries come from a sample that favours actives as a whole. Values without a mark were called inactive.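 Rule for the calls: active = activation above the average of all compounds screened plus 3 SD, cutoff fixed separately per campaign (cut at about 7.5% in these data); inactive = the rest.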

test: GAA850 frataxin promoter reporter upregulation – cell-based, luciferase luminescence, HEK293 lucGAA850, primary screen (AID 540364); conditions: HEK293 lucGAA850 FXN promoter luciferase reporter, 24 h; at 6 µM; hits give high values; percent of 10 µM SAHA response;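 note: 0% = DMSO wells and 100% = 10 µM SAHA wells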

SMILES | activation
Cc1cc(OCc2cc(C(=O)NCc3cc(C(C)C)no3)no2)cc(C)c1Cl | 8.34% (active)
Cc1nnc(SCCCn2c(N3CCCCC3)nc3c2c(=O)[nH]c(=O)n3C)s1 | 3.13%
COc1ccccc1CNC(=O)C1Cc2ccccc2C(=O)O1 (configuration not stated) | -0.56%
Cc1ccc(CN(C(=O)c2sc3ccccc3c2Cl)C2CCS(=O)(=O)C2)cc1 (configuration not stated) | 1.1%
CCCCNC(=O)N(O)C1N(/N=C/c2ccccc2O)C(=S)SC1(C)C (configuration not stated) | 14.4% (active)
CN(C(=O)CN1CCN(c2cc(-c3ccc(OCc4ccccc4)cc3)ncn2)CC1)c1ccccc1 | -2.58%
Cn1c(=O)n(C)c2cc(S(=O)(=O)N3CCCc4ccccc43)ccc21 | 7.64% (active)
COCCNc1ncnc2c1ncn2[C@H]1CN(CCN2CCOCC2)C[C@@H](CO)O1 | 0.56%
O=C(NCc1ccco1)/C(=C/c1ccco1)NC(=O)c1ccccc1 | 1.61%
CC(=O)Nc1cccc(-c2nc3ccccc3s2)c1C | 1.28%
O=C(NCc1ccccc1)C(c1cccnc1)N(C(=O)c1csnn1)c1ccc(F)cc1 (configuration not stated) | -0.33%
CC(C)(C)C(=O)c1cnc(Nc2ccccc2)s1 | 8.7% (active)
Cc1cc(NC(=O)Nc2ccccc2[N+](=O)[O-])no1 | 3.8%
CN(CC(=O)NCc1cccnc1)S(=O)(=O)c1cc(Cl)ccc1Cl | -2.15%
CCOc1ccc(N2C(=O)CC(N(CCc3ccc(OC)c(OC)c3)C(=S)Nc3ccccc3)C2=O)cc1 (configuration not stated) | 8.9% (active)
N#Cc1c(N)nc2c3c(sc(=N)c2c1N)NC(=O)CC3c1ccccc1Cl (configuration not stated) | 9.37% (active)
O=C(NCCCNC(=O)c1ccccc1Cl)c1cnccn1 | 1.82%
CCCS(=O)(=O)N1CCC(C(=O)NCCCN(C)Cc2ccccc2)CC1 | -0.04%
Cc1cccc(C(=O)Nc2nnc(S(=O)(=O)N3CCCCCC3)s2)c1 | -0.31%
CCOCCOCCC(C(=O)O)P(=O)(c1ccccc1)c1ccccc1 (configuration not stated) | -1.43%
O=C1CCN(C(=O)Nc2ccccc2)N1 | -0.46%
O=C(N/N=C/C=C/c1ccco1)c1cccs1 | 11.9% (active)
CCOC(=O)C1=C(O)/C(=C/c2ccc(OCC(=O)Nc3ccc(C)cc3)cc2)N=C1C | -1.6%

SMILES | activation
COc1ccc(CNC(=O)c2c(C)cc(=O)oc2C)cc1OC | -0.25%
COC(=O)CCc1sc(Nc2ccc(Br)cc2)nc1-c1ccc(OC)cc1 | 2.66%
CC(C)(C)N1C(=O)[C@H]2[C@@H](c3ccc(Br)cc3)N3C(=O)N(c4cccc(Cl)c4)C(=O)[C@@]3(C)[C@H]2C1=O | 14.1% (active)
O=C(O)c1ccccc1-c1cccc2nncn12 | 0.6%
Cc1ccc(C(=O)N2CCC(n3nccc3NC(=O)Nc3cccc(F)c3)CC2)cn1 | -1.64%
COc1ccc(/C=C/C(=O)Nc2ccc(C)cc2)cc1S(=O)(=O)N1CCOCC1 | -0.63%
O=C(Cc1ccccc1)Nc1ccc(C(=O)Nc2ccccc2C(=O)O)cc1 | -0.24%
CCCCc1nc2c(=O)[nH]c3ccccc3c2o1 | 3.48%
CCCN=C1N(C)C[C@@H]2[C@@H]3C(=O)N(Cc4ccccc4)C(=O)[C@@H]3[C@](C)(C(=O)OC)N12 | -0.73%
O=C(N/N=C/c1ccco1)c1csc2c1CCCC2 | 1.3%
COc1ccc2c(c1)C(=C(C#N)C#N)C(=O)N2CCc1ccccc1 | 1.6%
N#CCSc1nc2c(c(=O)n1Cc1ccccc1)C1(CCCC1)Cc1ccccc1-2 | -0.71%
CCN(CC)C(=O)CSc1nnc(CNc2ccc(F)cc2)n1Cc1ccco1 | -2.98%
COc1ccc(-n2cc(-c3ccccc3)c3c(=S)nc[nH]c32)cc1 | 8.54% (active)
Cc1cc(C)c2c(-n3cccc3)c(C(=O)NNS(=O)(=O)c3ccc(F)cc3)sc2n1 | -0.88%
COCc1cc(C)nc(Nc2cc(C)ccc2C)c1C#N | -0.89%
COC(=O)c1ccc(NC(=O)CSc2nc(N)c(NC(=O)c3ccc(Br)o3)c(=O)[nH]2)cc1 | 1.31%
COc1ccc(-n2nc(C(=O)NCC(=O)Nc3cccc(C)n3)c3ccccc3c2=O)cc1 | -0.56%
COc1cc(/C=C/C(=O)Nc2ccc(OC)c(S(=O)(=O)N3CCOCC3)c2)ccc1OCC#N | -0.85%
O=C(O)CCCCCCCCCC[n+]1ccccc1 | 0.28%
O=C(c1cc(-c2ccc(Cl)cc2)on1)N1CCN(c2ccccc2)CC1 | 3.73%
O=C(NCCCn1ccnc1)c1cc(-c2ccccc2)on1 | 20.8% (active)
Cc1cc(C)n2nc(SCC(N)=O)nc2n1 | 0.08%

SMILES | activation
Cc1ccccc1N1CC(c2nc3ccccc3[nH]2)CC1=O (configuration not stated) | -3.78%
COC(=O)c1ccc(CSc2nc3ccccc3c(=O)n2-c2cccc(OC)c2)o1 | 10.1% (active)
CCc1ccc(N(C(=O)c2csnn2)C(C(=O)NC2CCCCC2)c2ccncc2)cc1 (configuration not stated) | 8.57% (active)
N#CCSc1nc2ccccc2c(=O)n1-c1ccccc1 | 9.45% (active)
COC(=O)C1CCN(CC(N)=O)CC1 | -1.4%
CCOC(=O)N1CCC(c2cc(=O)n(-c3ccccc3)[nH]2)CC1 | 1.97%
Fc1ccc(CNc2nc3ccccc3n3nnnc23)cc1 | 4.29%
COc1cccc2cc(/C(C)=N/NC(=O)c3ccco3)oc12 | 3.55%
CC(C)(C)c1ccc(C(=O)NNC(=O)Cc2ccccc2)cc1 | 3.03%
CC(=O)c1ccc(OC(=O)N2CCOCC2)cc1 | 0.72%
O=C(N/N=C\c1cc2c(cc1Cl)OCO2)c1ccc(Br)s1 | 1.53%
CCCNC(=O)c1cc(C2CCCCN2S(=O)(=O)c2ccc(C#N)cc2)on1 (configuration not stated) | 1.65%
CCOC(=O)c1ccc(N=C2SC(C(=O)NC)CC(=O)N2CCc2ccccc2)cc1 (configuration not stated) | 0.94%
CCN1C(=NCCc2cccnc2)N[C@@H](c2ccccc2)[C@H](C(=O)OC)[C@H]1C | 1.66%
O=C(NC(CC(=O)N1CCN(c2ccccc2)CC1)c1ccccc1)c1ccccc1Cl (configuration not stated) | -0.04%
O=C(Nc1nnc(S(=O)(=O)N2CCOCC2)s1)c1cccc(Br)c1 | 3.61%
COC(=O)[C@@]1(C)[C@H]2C(=O)N(Cc3ccccc3)C(=O)[C@H]2[C@H]2CN=C(SCC3CC3)N21 | 15.7% (active)
CCOc1cccc2cc(C(=O)OCC(=O)Nc3c(C)cccc3CC)c(=O)oc12 | 1.17%
COc1ccc(NC(=S)SC)cc1OC | 0.31%
Cc1nn(CC(=O)Nc2ccc3c(c2)nc(CN2CCCCC2)n3C)c(=O)c2ccccc12 | -1.92%
COc1ccc(-c2cc(C(=O)NCCCN3CCCC3=O)c3ccccc3n2)cc1OC | 0.37%
COc1ccc(N(CC(=O)N2CCCCCC2)S(=O)(=O)c2ccccc2)cc1 | -0.03%
COc1ccc(-c2nnc(NC(=O)CS(=O)(=O)c3ccc(Cl)cc3)o2)c(OC)c1 | 2.95%

SMILES | activation
O=C(NCCc1ccc(F)cc1)c1ccc2nccnc2c1 | 3.24%
O=C(CSc1cccc2cccnc12)N/N=C/c1cccnc1 | 15.3% (active)
O=C(CSc1nc2[nH]c(=O)[nH]c(=O)c2s1)Nc1cccc(F)c1 | -0.65%
CCc1ccc(N(C(=O)c2csnn2)C(C(=O)NC2CCCCC2)c2cccnc2)cc1 (configuration not stated) | -1.27%
COc1ccccc1-c1nnc(SCC(=O)N2CC(C)CC(C)C2)o1 (configuration not stated) | 3.31%
Cc1cccnc1CC(C)NC(=O)c1cc(COc2cncc(Cl)c2)on1 (configuration not stated) | 3.48%
O=C(CCN1C(=O)c2ccncc2C1=O)Nc1ccc2c(c1)OCCO2 | -1.17%
CC(C)(C)NC(=O)C(c1ccco1)N(Cc1ccc2c(c1)OCO2)C(=O)Cn1nnc2ccccc21 (configuration not stated) | -3.64%
CCOC(=O)c1nn(-c2cccc(C)c2)cc1C(=O)c1ccccc1 | 6.71%
CCOC(=O)c1ccc(-c2ccc3ncnc(N(C)Cc4sccc4C)c3c2)o1 | 4.4%
O=C(NCc1cccnc1)Nc1cccc(NC(=O)NCc2cccnc2)c1F | 0.81%
COc1ccc(C2Nc3ccccc3C(=O)N2Cc2ccccc2)cc1Cn1nnc2ccccc21 (configuration not stated) | -2.6%
CCOC(=O)C(=Cc1ccccc1)C(=O)c1ccccc1 | -4.25%
CCCN(CCC)CCNC(=O)c1cc2c(C)nc3ccccc3c2o1 | -0.61%
CCCCOC(=O)CNc1nnc(SCC(=O)OCC)[nH]c1=O | 4.67%
CCC1(CC)C(=O)C2=C3C1[C@H](C(=O)OC)C=C(C(=O)OC)C[C@H]3[C@H]1C(=O)N(Cc3ccccc3)C(=O)[C@H]1[C@H]2C (some centres not stated) | -4.42%
CC[C@]1(C(=O)OC)[C@H]2C(=O)N(Cc3ccccc3)C(=O)[C@H]2[C@H]2CN=C(SCc3ccc(C#N)cc3)N21 | 13.3% (active)
COc1ccc2cc(CCl)c(Cl)nc2c1 | 2.75%
COc1ccc(Nc2nc(NCc3ccco3)nc(N/N=C/c3ccccc3Cl)n2)cc1 | 0.27%
Fc1ccc2nc(Nc3nc4c(s3)CCCC4)sc2c1 | 5.51%
CC(C)[C@H](NC(=O)c1ccc(F)cc1)C(=O)OCC(=O)NC(=O)c1cccn1C | 0.53%
CCCCCCCCCCCC(=O)O | 9.07% (active)
CCCNC(=O)c1c(Cl)cnn1-c1ccc(C)cc1 | 7.7% (active)
